This is an account of results in ChEMBL document CHEMBL4513216, “Probing the Open Global Health Chemical Diversity Library for Multistage-Active Starting Points for Next-Generation Antimalarials” (ACS Infect Dis, 2020).

Screen size: about 65,000 compounds; about 2,100 (3.2%) showed an effect of 50% or more. The median lay at about -52%. Shown is part of a subset that was picked to be rich in strong results.

This test relates to Plasmodium falciparum. Kind of test: Screen against P. falciparum Asexual Blood Stage (ABS), at 5uM. It is filed as functional, Dd2. The settings on record: tested at 5 uM.
For `Cc1ccccc1CN1CCN(C(=O)c2ccn(C(C)(C)C)c2)CC1`, the INHIBITION was 2.14%.
Regarding `COCC1c2c(cnn2C)CCN1C(=O)c1cscn1` (configuration not stated), the INHIBITION is -109%.
In the case of `Cc1ccc(C(=O)N2CCCN(Cc3cccs3)CC2)n1C` it was 55.6%; in that of `O=C(Cn1ccnc1)N1C[C@@H]2CC[C@H](Oc3ccc(Cl)cc3)[C@@H]2C1`, -41.4%.
On to `CCN(C1CCN(Cc2ncc(C(C)(C)C)o2)CC1)S(C)(=O)=O`, for which the INHIBITION worked out at -26.2%.
For the compound `CCN(CC)Cc1cn2c(n1)CN(C(=O)Cc1ccsc1)CC2`, the INHIBITION was -53.3%.
As for `O=C(CCN1C[C@H]2CC[C@@H]1C2)N1CCN(c2cccc(Cl)c2)C(=O)C1`, the figure is -40%.
In the case of `Cc1cc(-n2cccn2)ccc1CN1C[C@@H](CN(C)C)[C@@H](CO)C1` it was 51.7%; in that of `CN(C)CCCNC(=O)c1cc(-c2ccc3c(c2)CCO3)n[nH]1`, -55.4%.
As for `CCN1CCN(CCNC(=O)c2ccn(-c3ccc(F)cc3)n2)CC1`, the figure is -11.4%; as for `O=C(CO)N1CCC(F)(F)C2(CCN(c3ccccc3)C2)C1` (configuration not stated), -30.5%; as for `COC(=O)c1cccn1C1CCN(Cc2cnc3ccccn23)CC1`, -55.1%.
With `O=C1CC[C@H]2CN(Cc3ccc(Cl)s3)CC[C@H]2N1CCc1c[nH]cn1`, the INHIBITION is on record as 66.6%.
In the case of `COCCn1ccnc1CN1CCc2[nH]cnc2C1c1ccccn1` (configuration not stated) it was -11.9%; in that of `O=C(NC[C@H]1OC[C@@H](NC2CCC2)[C@@H]1O)Nc1ccccc1`, -141%.
With `Cc1ccsc1C(=O)NCc1ccnc(N2CCN(C)CC2)c1`, the INHIBITION was -35%.
As for `Cc1ccnc(NCCCN2CCc3ccccc32)n1`, the figure is 19.8%.
In the case of `Cc1noc([C@@H]2C[C@H]3CN(Cc4scnc4C)C[C@H]3O2)n1`, the INHIBITION is listed as -40.7%.
As for `CC(C)Nc1nc(N2CCCC2)nc2c1CCN(S(C)(=O)=O)CC2`, the figure is 51.5%.
As for `Cc1cc(CN2C[C@@H](C)[C@@]3(CCN(C)C3=O)C2)oc1C`, the figure is -1.06%; as for `COCC1(C(=O)N[C@H]2CN(c3ccnc(C)c3)C[C@@H]2C2CC2)CCC1`, -51.7%; as for `CC(NCc1cnc(N2CCOCC2)nc1)c1ccc(Cl)s1` (configuration not stated), -25.9%.
As for `Cc1ccc(CNC(c2ccccc2)c2nccn2C)cc1` (configuration not stated), the figure is -267%.
Turning to `CCC(CO)N(Cc1ccsc1)Cc1cccc(O)c1` (configuration not stated), the INHIBITION was found to be 67.6%.
In the case of `COCC1(Nc2nc(C)nc3c2cnn3C)CCCC1` it was -142%; in that of `Cc1cccc(CC(=O)N2CCCC(c3n[nH]c4nccnc34)C2)c1` (configuration not stated), -9.5%; in that of `O=C(NCCCN1CCOCC1)C(OC1CCCC1)c1ccccc1` (configuration not stated), 53.1%.
As to `c1cnc(N2CCCC3(CCN(CC4CCOC4)CC3)C2)nc1` (configuration not stated), the INHIBITION is 56.4%.
As for `O=C(O)c1cccc2c(Br)cccc12`, the figure is -180%; as for `CN(C)C(=O)CN1CCC2(COCc3cnc(-c4ccccc4)nc32)C1` (configuration not stated), -24.6%.
In the case of `CN(C)C[C@@H]1CCC[C@@H]2CN(c3ncccn3)C[C@@H]21` it was 44.8%; in that of `COc1ccc(CN2CCc3ncnc(OC(C)C)c3CC2)cc1`, 63.6%.
In the case of `COc1cc(CN2CCCC2)ccc1Oc1ccc2c(c1)CC(CN)O2` (configuration not stated) it was 59.8%.
Turning to `COc1nn(C)c2c1CCCN(C(=O)c1ccc3ccccc3n1)C2`, the INHIBITION is given as -94.4%.
In the case of `CCOCCC(=O)Nc1ccnn1-c1ccc(Cl)cc1` it was -23.8%; in that of `CCCNC(c1ccc(F)cc1)c1cccnc1` (configuration not stated), 35.6%.
As for `Cc1nc(COC[C@@]23CCC[C@@H]2CN(Cc2cnn(C)c2)C3)cs1`, the INHIBITION is given as -28.9%.
As for `O=C(CCCNC(=O)c1cnccn1)Nc1ncc[nH]1`, the figure is -63.2%; as for `NS(=O)(=O)c1ccc(NCc2ccccc2F)cc1C(F)(F)F`, -6.73%; as for `Cc1ccc2c(c1)OCCCC2NCc1nccn1Cc1ccccc1` (configuration not stated), -13.4%.
As for `CCn1nc(C)c2c1cnn2CCNS(=O)(=O)c1cccs1`, the figure is -54.4%; as for `CN(C)c1nc(N)nc(CN2CCCC(c3ccccc3)CC2)n1` (configuration not stated), 54%.
As for `CC(CNC(=O)c1cnc[nH]1)Oc1ccccc1Br` (configuration not stated), the figure is -61.4%; as for `Cc1cnn(C2CCCN(C(=O)c3ccccc3-n3cnnn3)C2)c1` (configuration not stated), -52.2%.
For `Cn1cc(-c2nc(C3CCN(CC4CC4)CC3)cc3c2ncn3C)cn1`, the INHIBITION was -98.2%.
As for `O=C(O)c1ccccc1CN1CCC2(Cc3ccccc3CNC2=O)C1` (configuration not stated), the INHIBITION is given as -111%.
In the case of `CCn1ncc2c1CCCC2NCc1cccc2c1OCO2` (configuration not stated) it was -116%; in that of `CCOC(=O)CNC(=O)NCc1cccn1Cc1ccccc1F`, -158%.
As for `COc1ccc2[nH]nc(CN3CCC(C(C)N4CCCC4)CC3)c2c1` (configuration not stated), the figure is 38.8%.
In the case of `O=C(N1CCCC1)N1CCC2(CCCN(CCOc3ccccc3)C2)C1` (configuration not stated) it was -1.79%.
On to `COCC1CC2(CCN(Cc3ccc(C)o3)CC2)CN1C(C)C` (configuration not stated), for which the INHIBITION worked out at 34.5%.
In the case of `CC(=O)N(Cc1ncc(C(C)C)o1)C1CCN(CCC#N)C1` (configuration not stated) it was 57%.
